Results reported in PubChem BioAssay (NCI).
The panel holds about 79,000 compounds, 15% with a hit somewhere; the sample as a whole holds those more often. A number with no mark means an inactive call. Calls of active or inactive are those of the source. No stated cut-off is given here; in the data, active means growth inhibition above about 70%; inactive means the rest.

Columns and labels:
[1] = NCI Yeast Anticancer Drug Screen. Data for the sgs1 mgt1 strain (AID 161);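 further: 0% = growth of cultures given vehicle only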; conditions: S. cerevisiae sgs1 mgt1 strain, active compounds read high
How it was run: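 Test agents were incubated with a DNA-repair-mutant yeast strain. Growth was then read and compared against vehicle-treated controls.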

[2] = NCI Yeast Anticancer Drug Screen. Data for the CLN2oe strain (AID 163);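 further: 0% = growth of vehicle-only control cultures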; conditions: S. cerevisiae CLN2oe strain, active compounds read high
How it was run: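 Strain altered in cell-cycle control, incubated with compound; growth compared to solvent-treated controls.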

[3] = NCI Yeast Anticancer Drug Screen. Data for the cln2 rad14 strain (AID 165);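 further: 0% = growth equal to vehicle treated cultures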; conditions: S. cerevisiae cln2 rad14 strain, active compounds read high
How it was run: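 The screen exposed genetically defined yeast (cln2 rad14) to test compounds and scored growth inhibition relative to vehicle-treated controls.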

[4] = NCI Yeast Anticancer Drug Screen. Data for the bub3 strain (AID 167); conditions: S. cerevisiae bub3 mutant strain, active compounds read high
How it was run: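 Part of a panel of yeast mutants defective in DNA damage repair or cell cycle regulation. Each strain is grown with compound, and inhibition is calculated relative to solvent-treated cultures.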

[5] = NCI Yeast Anticancer Drug Screen. Data for the wt2 strain (AID 169);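 further: 0% = growth of vehicle-treated yeast cultures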; conditions: S. cerevisiae wt2 strain growth inhibition, active compounds read high
How it was run: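 Steps: yeast strain treated with compound; growth recorded; inhibition calculated relative to cultures given vehicle alone.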

[6] = NCI Yeast Anticancer Drug Screen. Data for the mlh1 strain (AID 171);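 further: 0% = growth of vehicle-treated control cultures of the same strain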; conditions: S. cerevisiae mlh1 strain growth inhibition, active compounds read high
How it was run: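 Yeast screen: mutant strain plus compound, growth scored against vehicle control wells.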

[7] = NCI Yeast Anticancer Drug Screen. Data for the sgs1 strain (AID 173);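 further: 0% = growth of vehicle-only control cultures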; conditions: S. cerevisiae sgs1 mutant, active compounds read high
How it was run: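 Inhibition of yeast growth served as the measure. The mutant strain was treated with each compound, and growth was normalised to cultures receiving vehicle alone.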

[8] = NCI Yeast Anticancer Drug Screen. Data for the mlh1 rad18 strain (AID 175); conditions: S. cerevisiae mlh1 rad18 strain growth inhibition, active compounds read high
How it was run: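 Compound-treated yeast growth, normalised to vehicle controls. Strain bears defined DNA repair mutations.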

[9] = NCI Yeast Anticancer Drug Screen. Data for the rad18 strain (AID 177); conditions: S. cerevisiae rad18 mutant growth inhibition, active compounds read high
How it was run: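 Inhibition values reflect reduced yeast growth compared with vehicle-treated controls, using a strain engineered with a DNA damage repair defect.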

[10] = at 5.0 µM (retest, dose inferred, filed as 0.5)
[11] = at 50.0 µM (retest, dose inferred, filed as 5.0)

## COc1cc(O)c(O)c(C(C)(C)C)c1
[1]; [10]
  growth inhibition: 2%
[1]; [11]
  growth inhibition: 50%
[1]; at 50.0 µM
  growth inhibition: 63.8%
[2]; at 1.2 µM
  growth inhibition: -1%
[2]; at 3.7 µM
  growth inhibition: -3%
[2]; at 11.0 µM
  growth inhibition: 3%
[2]; at 33.0 µM
  growth inhibition: -3%
[2]; at 100.0 µM
  growth inhibition: -6%
[3]; [10]
  growth inhibition: -14%
[3]; [11]
  growth inhibition: 18%
[3]; at 50.0 µM
  growth inhibition: 4.65%
[4]; at 1.2 µM
  growth inhibition: -6%
[4]; at 3.7 µM
  growth inhibition: -5%
[4]; [10]
  growth inhibition: 0%
[4]; at 11.0 µM
  growth inhibition: 2%
[4]; at 33.0 µM
  growth inhibition: 7%
[4]; [11]
  growth inhibition: 82% (active)
[4]; at 50.0 µM
  growth inhibition: 61.1%
[4]; at 100.0 µM
  growth inhibition: 17%
[5]; at 1.2 µM
  growth inhibition: -1%
[5]; at 3.7 µM
  growth inhibition: 0%
[5]; at 11.0 µM
  growth inhibition: 8%
[5]; at 33.0 µM
  growth inhibition: 12%
[5]; at 100.0 µM
  growth inhibition: 17%
[6]; at 1.2 µM
  growth inhibition: 3%
[6]; at 3.7 µM
  growth inhibition: 3%
[6]; at 11.0 µM
  growth inhibition: 9%
[6]; at 33.0 µM
  growth inhibition: 15%
[6]; at 100.0 µM
  growth inhibition: 26%
[7]; at 1.2 µM
  growth inhibition: 1%
[7]; at 3.7 µM
  growth inhibition: 7%
[7]; at 11.0 µM
  growth inhibition: 16%
[7]; at 33.0 µM
  growth inhibition: 8%
[7]; at 100.0 µM
  growth inhibition: 43%
[8]; [10]
  growth inhibition: 20%
[8]; [11]
  growth inhibition: 82% (active)
[8]; at 50.0 µM
  growth inhibition: 22.9%
[9]; at 1.2 µM
  growth inhibition: 0%
[9]; at 3.7 µM
  growth inhibition: 1%
[9]; at 11.0 µM
  growth inhibition: -17%
[9]; at 33.0 µM
  growth inhibition: 8%
[9]; at 100.0 µM
  growth inhibition: 16%
